# Hits are enriched below; roughly 0.9% of the tested compounds scored in any of these assays.
# Sa RN4220 lethal = S. aureus RN4220 growth inhibition. OD600, 16 h. inhibition, % (concentration not given with the values). 0.33% of 330,000 active; in the data active = inhibition above about 85%;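 also: plate controls were untreated cells for no effect and reference antibiotic for full effect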
# PfHsp40 yeast = restores yeast growth despite PfHsp40 toxicity. S. cerevisiae expressing PfHsp40, growth rescue, ATP luminescence. growth rescue, % at 12.5 µM. 0.68% of 340,000 active; in the data active = growth rescue above about 28%, passing the limit was not always enough;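 also: yeast W303a lacking pdr1 and pdr3 grown in galactose medium; growth measured after three days at 30 °C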
# Mtb BioA inh = BioA (M. tuberculosis) enzyme inhibition. purified M. tuberculosis BioA enzyme, plate reader. inhibition, % at 9.99 µM. 0.096% of 360,000 active. AID 602481; in the data active = inhibition above about 40%
# Sa ugtP lethal = growth inhibition of S. aureus ugtP deletion strain; S. aureus RN4220 ugtP deletion, OD600 growth, 16 h; growth inhibition, % (test concentration not listed); 0.54% of 330,000 active; AID 1259309; in the data active = growth inhibition above about 68%;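 also: plate controls were untreated wells for no effect and antibiotic for full effect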
# Mtb betalactam = beta-lactam sensitization of Mtb H37Rv. M. tuberculosis H37Rv growth with meropenem, percent inhibition. 0.27% of 330,000 active. inhibition, % at 25 µM; call rule not given here;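 also: growth measured after seven days incubation then overnight dye step; 0% = bacteria only wells and 100% = bacteria with antibiotic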
# Starred values were filed as active, the others as inactive; x = no result given.
SMILES,Sa RN4220 lethal,PfHsp40 yeast,Mtb BioA inh,Sa ugtP lethal,Mtb betalactam
O=C(N/N=C/c1ccc[nH]1)c1ccccc1O,x,76*,x,x,21
COc1ccc(/C=C2/SC(=O)N(NS(=O)(=O)c3ccccc3)C2=S)cc1OC,48,35*,-2,0,-7
Cc1ccccc1NC(=S)NC(=O)CCc1ccccc1,3,7,2,85*,-5
C=CCOc1ccc(/C=C2\SC(=S)N(NS(=O)(=O)c3ccc(C)cc3)C2=O)cc1,63,-1,-1,88*,3
O=c1c2ccccc2nc(-c2ccc(-c3ccccc3)cc2)n1-c1ccncc1,5,341*,2,2,88
O=Nc1c(O)c2ccccc2c2ccccc12,100*,24,0,99*,100
COC(=O)C1=C(c2ccc(OC)c(OC)c2)CC2CCC1N2C(=O)N1CCCC1 (stereo not given),2,x,x,-1,x
COCC=CC1=CC2=CC(=O)C(C)(OC(=O)c3cnc4ccccc4n3)C(=O)C2=CN1CCCOC(C)C (stereo not given),4,x,x,1,x
O=C(C=Cc1ccccc1)NCCSc1ccc(Cl)cc1,1,x,x,5,x
Cc1ccc(S(=O)(=O)NN2C(=O)/C(=C\c3ccc(Cl)cc3)SC2=S)cc1,83,-1,-1,76,10
FC(F)(F)c1cccc(N2CCN(C(=S)NC3CCCCC3)CC2)c1,-2,37*,x,-27,1
C#Cc1ccc(C2C=C(C(=O)OCC=C)OC(OCC)C2CCCO)cc1 (stereo not given),3,x,x,-2,x
COc1ccccc1NC(=O)CCSCCC(=O)Nc1ccccc1OC,4,45*,x,0,1
CC1NC(=O)[C@@]2(C)C(c3ccccc3)C3COc4ccc(Cl)cc4C3N2C1=O (stereo not given in full),6,x,x,1,x
COc1ccc(Cc2c(N)nc(N)nc2N)cc1,46,2,-3,16,-5
COc1cc(-c2ccc3c(=O)c4ccccc4n(C)c3c2)cc(OC)c1OC,x,28*,8,x,5
COc1ccc(NC(=O)c2cc(-c3ccccc3O)n[nH]2)cc1Cl,2,-1,-3,10,2
CNc1nc(SCc2ccc(C)cc2)nc2c1CCCC2,12,199*,2,-16,100
Clc1ccc2[nH]c(-c3ccccc3)cc2c1,-9,65*,-1,64,4
CC(C(=O)N1CCNCC1)n1cc(CCCN=C(N)N)nn1 (stereo not given),4,x,x,-2,x
COCCCN1C(=O)C(=O)/C(=C(/O)c2ccccc2)C1c1ccc(N(C)C)cc1 (stereo not given),2,0,-2,0,-4
O=C(Nc1ccc(F)cc1)Nc1cc(OCC(F)(F)F)cc(OCC(F)(F)F)c1,92*,-1,x,100*,-3
O=c1[nH]c(SCc2ccccc2Cl)nc2c1CCCC2,3,0,-1,-16,-6
C[C@@H]1CC[C@H]2[C@@H](C)C(=O)O[C@@H]3O[C@@]4(C)CC[C@@H]1[C@]32OO4,4,104*,0,0,-4
c1ccc(-c2cn(CC3CCC(C4CCC(Cn5cc(-c6ccccn6)nn5)O4)O3)nn2)nc1 (stereo not given),3,x,x,-2,x
SMILES,Sa RN4220 lethal,PfHsp40 yeast,Mtb BioA inh,Sa ugtP lethal,Mtb betalactam
CC(C(=O)Nc1ccccc1N1CCOCC1)N1C(=O)C2CC=CCC2C1=O (stereo not given),8,x,x,1,x
CCN1C(=O)C2C(c3ccc(-c4ccc(F)cc4)c(OC)c3)N[C@@](C)(C(=O)OC)C2C1=O (stereo not given in full),1,x,x,5,x
O=C(COC(=O)c1ccc([N+](=O)[O-])o1)NC1CCCCC1,6,213*,-1,9,88
CCOc1ccc(CCN2C(=O)C(=O)N(C(CCCN(C)Cc3ccccc3)CNCc3ccccc3)CC2C(C)C)cc1 (stereo not given),4,x,x,-2,x
COC(=O)C=CCC(C)OS(N)(=O)=O (stereo not given),5,x,x,3,x
COCCN(C(=O)c1ccccc1F)c1nc(-c2ccc(OC)cc2)cs1,-7,-2,-1,39,1

# Bioassay records as filed in PubChem BioAssay.
